# The whole screen tested about 67,000 compounds, of which about 300 (0.45%) showed an effect of 50% or more. Many of the other results were omitted from the sample, so strong results are more common in it than they were.
# Target: Polyketide synthase Pks13 (Mycobacterium tuberculosis (strain ATCC 25618 / H37Rv)) (UniProt I6X8D2)
# Assay: Mycobacterium tuberculosis Polyketide synthase 13 Thioesterase (PKS13)
# Format: functional
# Parameters: scale not given: in the data most compounds retested in dose-response had high values
# Conditions: 30 µM
# Polyketide synthase Pks13 (Mycobacterium tuberculosis (strain ATCC 25618 / H37Rv)), sequence (I6X8D2 whole entry): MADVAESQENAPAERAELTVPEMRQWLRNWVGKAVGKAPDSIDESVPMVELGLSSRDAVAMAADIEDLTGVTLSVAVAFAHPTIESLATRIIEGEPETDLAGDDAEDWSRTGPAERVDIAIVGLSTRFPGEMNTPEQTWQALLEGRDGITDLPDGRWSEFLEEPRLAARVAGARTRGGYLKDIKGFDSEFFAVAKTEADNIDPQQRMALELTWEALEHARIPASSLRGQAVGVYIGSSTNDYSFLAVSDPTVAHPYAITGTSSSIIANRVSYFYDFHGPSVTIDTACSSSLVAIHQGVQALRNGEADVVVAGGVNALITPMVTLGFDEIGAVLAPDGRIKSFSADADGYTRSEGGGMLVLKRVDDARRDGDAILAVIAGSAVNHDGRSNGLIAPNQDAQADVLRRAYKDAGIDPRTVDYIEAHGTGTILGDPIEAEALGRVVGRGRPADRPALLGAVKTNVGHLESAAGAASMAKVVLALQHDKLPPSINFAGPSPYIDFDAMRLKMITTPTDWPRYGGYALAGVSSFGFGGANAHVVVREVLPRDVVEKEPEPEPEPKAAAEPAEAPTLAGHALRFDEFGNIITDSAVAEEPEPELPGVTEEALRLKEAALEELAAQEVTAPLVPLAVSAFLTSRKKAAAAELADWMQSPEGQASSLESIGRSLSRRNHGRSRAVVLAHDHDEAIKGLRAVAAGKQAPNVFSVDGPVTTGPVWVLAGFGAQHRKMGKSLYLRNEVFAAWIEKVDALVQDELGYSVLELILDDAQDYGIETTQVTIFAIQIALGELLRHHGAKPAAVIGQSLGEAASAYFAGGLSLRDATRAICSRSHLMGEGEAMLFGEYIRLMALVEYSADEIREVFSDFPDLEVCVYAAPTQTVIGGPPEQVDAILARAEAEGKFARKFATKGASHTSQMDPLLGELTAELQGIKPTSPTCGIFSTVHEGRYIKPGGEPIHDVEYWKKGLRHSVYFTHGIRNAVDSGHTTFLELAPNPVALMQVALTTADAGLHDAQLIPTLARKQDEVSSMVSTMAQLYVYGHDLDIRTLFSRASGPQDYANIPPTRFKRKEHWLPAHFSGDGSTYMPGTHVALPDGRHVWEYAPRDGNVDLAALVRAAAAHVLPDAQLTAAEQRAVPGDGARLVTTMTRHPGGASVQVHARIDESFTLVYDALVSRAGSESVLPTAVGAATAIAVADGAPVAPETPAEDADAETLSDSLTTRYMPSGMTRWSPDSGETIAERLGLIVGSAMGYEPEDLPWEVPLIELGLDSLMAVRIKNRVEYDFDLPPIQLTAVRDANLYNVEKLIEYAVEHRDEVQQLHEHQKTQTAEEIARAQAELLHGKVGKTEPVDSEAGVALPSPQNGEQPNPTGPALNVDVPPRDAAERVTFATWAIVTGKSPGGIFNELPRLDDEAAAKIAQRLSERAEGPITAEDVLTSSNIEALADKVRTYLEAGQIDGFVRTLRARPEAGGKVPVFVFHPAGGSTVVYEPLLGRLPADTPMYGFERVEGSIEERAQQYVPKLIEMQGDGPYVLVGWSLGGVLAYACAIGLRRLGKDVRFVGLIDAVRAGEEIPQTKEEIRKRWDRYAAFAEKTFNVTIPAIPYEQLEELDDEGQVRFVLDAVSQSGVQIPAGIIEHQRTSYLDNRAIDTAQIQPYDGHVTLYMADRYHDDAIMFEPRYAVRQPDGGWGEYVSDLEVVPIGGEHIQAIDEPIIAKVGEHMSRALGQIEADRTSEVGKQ
row,SMILES,Percent Effect [%]
1,CC(=O)c1ccc(N2CCC(CO)(CCOc3ccccc3)CC2)nc1,8.13
2,COc1cccc(CN2CCC3(COCc4cnc(N(C)C)nc43)C2)c1 (centres undefined),111
3,Cc1nc(CN(C)C(=O)NC(C)c2ccc3c(c2)OCCO3)cs1 (centres undefined),58
4,O=C(c1ccco1)N1CCO[C@@H]2CN(c3ncc(F)cn3)CC[C@@H]2C1,-32.7
5,Cc1ccc(-c2ncc(C(=O)NCCNC(=O)C(C)C)s2)c(C)c1,1.54
6,O=C(CC1CCCC1)N1C[C@H](Oc2cccnc2)[C@H]2OCCC[C@H]21,-7.32
7,Cn1ccc(C(=O)NCc2ccc(CN3CCCC3)cc2)cc1=O,-2.41
8,COCCNC(=O)C[C@@H]1COC[C@H]2CN(Cc3cccnc3)C[C@@H]12,7.6
9,O=C(Cc1ccccn1)N1CCC2(CC1)[C@H](O)C[C@@H]2O,7.55
10,CCc1ccc(CN2CC[C@@H]3CN(S(C)(=O)=O)CCO[C@@H]3C2)o1,-6.54
11,CCOC1CCN(CCc2nc(-c3cccc(Cl)c3)no2)CC1,8.68
12,CC(=O)N1C[C@H](NC(=O)c2cscn2)[C@@H]2OCCC[C@@H]21,-14.1
13,O=C(O)Cn1nc(C2CC2)c2c(-c3cccs3)ccnc21,46.3
14,CCCN1C[C@H]2CC[C@@H]1CN(C(=O)Cc1c(C)nc(CC)[nH]c1=O)C2,-18.4
15,Cc1oc(-c2nc(C#N)c(NC3CC3)o2)cc1S(=O)(=O)N1CCCC1,-2.87
16,CCO[C@H]1CC[C@H]2[C@H]1OCCN2C(=O)c1nn(C)c2ccccc12,-2.76
17,Cc1ncc(CN)c(-c2cn(C)c3ccccc23)n1,140
18,O=C(CC1CC1)N[C@@H]1CN(Cc2nccs2)C[C@@H]2CCCO[C@@H]21,-33.5
19,CCN(Cc1nc2c(cnn2C)c(=O)[nH]1)c1ccc(F)cc1,-7.87
20,CC1=N[C@@]2(CC[C@@H]3CN(S(=O)(=O)C4CC4)C[C@@H]32)C(=O)N1CC(C)C,-51.1
21,CC1=CC[C@@H]2CN(C(=O)c3ccc(-c4cc[nH]n4)cc3)C[C@@H]2C1,-21.5
22,CC(C)CN1C(=O)CO[C@@H]2CN(C(=O)C3CCOC3)C[C@H]21 (some centres undefined),12.2
23,O=C([C@@H]1COC[C@H]2CN(C3CCOCC3)C[C@H]21)N1CCCCO1,3.42
24,O=C(Nc1cccnc1)[C@H]1COC[C@H]2CN(C3CCCC3)C[C@H]21,-10.2
25,COc1ccc(CN2C[C@@H]3OCC(=O)N(Cc4nccn4C)[C@@H]3C2)cc1,-29.9

row,SMILES,Percent Effect [%]
1,CO[C@H]1CC[C@H]2[C@H]1OCCN2C(=O)c1ccc(C)nc1,-32.1
2,Cc1nc(CNC(=O)N2CCN(c3ccc(Cl)cn3)CC2)sc1C,50.8
3,Cc1cnn(CC2CCCN2Cc2cc(=O)n3cc(C)ccc3n2)c1 (centres undefined),99.9
4,CC(C)C(=O)N1CC[C@@H]2[C@H](CC1)N(Cc1cccnc1)CCS2(=O)=O,-7.83
5,CN(C)C(=O)CN1C[C@@H]2CC[C@H](C1)N(C(=O)CCn1cncn1)C2,-4.82
6,Cc1ccnc(OC[C@@]23CCO[C@@H]2CCN(S(C)(=O)=O)C3)n1,-29.2
7,Cc1ncc(CN2CCCC2)c2cc(C(=O)c3ccc(Br)cc3)oc12,-4.91
8,O=C(C[C@H]1[C@H]2CN(C(=O)CO)C[C@@H]12)Nc1cccnc1,-10.3
9,Cc1ncnc2c1CCN(C(=O)c1cccnc1)CC2,-18.2
10,CC(=O)N1N=C(c2ccco2)OC1C(=O)NCC(C)C (centres undefined),52.5
11,Cc1ccc(C)c(-n2ncc(C(=O)NCC3COC(C)(C)O3)c2N)c1 (centres undefined),66.6
12,CCOCCC(=O)N1CCc2cccc(S(=O)(=O)N3CCOCC3)c2C1,59.9
13,Cc1nc2c(c(N(C)C)n1)CCN(C(=O)c1ccc(N)nc1)C2,-0.177
14,CCOc1ccc2nc(CN3CCC(CNC(C)=O)C3)ccc2c1 (centres undefined),-18.1
15,CC(=O)N1CCO[C@@H]2CN(C(=O)NCc3ccccc3)CC[C@@H]2C1,-30.5
16,CN(Cc1cncnc1)[C@@H]1CN(C(=O)C2CC2)[C@@H]2CCCO[C@H]12,-10.1
17,Cc1cc(CN2C[C@@H]3COC[C@@H](C(=O)N4CCCCO4)[C@@H]3C2)oc1C,-7.51
18,CCc1n[nH]c(SCC(=O)N2C[C@@H]3CC[C@H](C2)N(CC=C(C)C)C3)n1,4.76
19,CS(=O)(=O)N1CCO[C@@H]2CN(C(=O)C3CC(F)(F)C3)C[C@@H]2C1,-14.3
20,CCCOc1ccccc1CCCNc1ncnc2oc(C)nc12,18
21,c1cc(CN2CC[C@@H]3CN(c4cnccn4)C[C@@H]3C2)ccn1,-15.9
22,COc1ncccc1CN1C[C@H]2C[C@@H](C(=O)NCC3CC3)N(C)[C@H]2C1,-7.18
23,Cn1ccc(C(=O)NCc2ccc(CN3CCCCC3)cc2)cc1=O,4.22
24,Cc1nccc(N2CC[C@@H]3[C@@H](CCC(=O)N3CCc3ccccc3)C2)n1,-11

# Reference: ChEMBL document CHEMBL3988442, “University of Dundee, Small-Polar-MMV Screening Library” (2021)
